BJeLR viability: kills HRASV12-expressing BJeLR cells; AID 1554; BJeLR (HRASV12) viability, CellTiter-Glo ATP luminescence, 48 h; 300,000 tested, 0.17% active; inhibition, % (concentration not given with the values); in the data active = inhibition above about 50%
PrP 5UTR inh: suppresses PrP 5' UTR mRNA reporter expression | cell-based PrP 5' UTR mRNA reporter, plate reader | 340,000 tested, 0.35% active | inhibition, % (concentration not given with the values) | AID 488862; in the data active = inhibition above about 52%; also: 0 = median of the neutral control wells
PfHsp40 yeast: compounds rescuing yeast from Plasmodium falciparum HSP40 toxicity; S. cerevisiae expressing PfHsp40, growth rescue, ATP luminescence; growth rescue, % at 12.5 µM; 340,000 tested, 0.68% active; in the data active = growth rescue above about 28%, passing the limit was not always enough;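 also: yeast W303a lacking pdr1 and pdr3 grown in galactose medium; growth measured after three days at 30 °C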
CCHF vOTU inh: blocks the CCHF virus ovarian tumor domain protease. CCHFV vOTU protease, Pep-AMC fluorescence. inhibition, % at 11.5 µM. 370,000 tested, 0.55% active; in the data active = inhibition above about 30%; also: 0% = vehicle wells with enzyme and 100% = no enzyme wells
PrPC TRFRET: inhibitors of human cell surface prion protein PrPC. P04156. TR-FRET read-out. inhibition, % at 13.8 µM. 370,000 tested, 0.43% active. AID 720596; in the data active = inhibition above about 24%; also: 0% = median of the test wells and 100% = reference compound wells
Y pestis TopoI: blocks Yersinia pestis topoisomerase I activity | Y. pestis Topo-I cleavage product accumulation, plate reader | activity, % at 10 µM | 360,000 tested, 0.064% active; in the data active = activity above about 50%, passing the limit was not always enough
PrPC confirm: cell surface PrPC inhibition, TR-FRET confirmation | inhibition, % at 13.8 µM | cell surface PrPC level | shares compounds with PrPC TRFRET | AID 743200 | 1,500 tested, 65% active; in the data active = inhibition above about 25%
LD9 cytotox: kills or reduces viability of LD9 cells in PrPc counter-screen; shares compounds with PrPC TRFRET; LD9 cells cytotoxicity, luminescence viability; inhibition, % at 13.8 µM; 1,500 tested, 29% active; AID 743201; in the data active = inhibition above about 9.5%
Starred values were filed as active, the others as inactive; x = no result given. An excerpt weighted towards active compounds, which were near 2% of everything screened.

SMILES | BJeLR viability | PrP 5UTR inh | PfHsp40 yeast | CCHF vOTU inh | PrPC TRFRET | Y pestis TopoI | PrPC confirm | LD9 cytotox
C[C@@H]1C=CCCO[C@]12C(=O)N(Cc1ccc(Br)cc1)c1ccccc12 | x | x | x | 23 | 5 | x | x | x
Cc1onc(-c2ccccc2Cl)c1C(=O)OCC(=O)N1CCCc2ccccc21 | -3 | -3 | 1 | 14 | 30* | 14 | 6 | 2
COc1ccc(C(=O)N/N=C(\c2ccccc2)c2ccccn2)cc1 | 24 | 31 | 86* | 1 | 28* | 9 | 26* | 39*
CN(N=Cc1ccccc1O)C(=O)c1ccccc1N | x | x | x | 2 | -3 | x | x | x
Cc1cc2ccccc2n1CCNC(=O)C1CC1 | -2 | -10 | 1 | -6 | 28* | 11 | 7 | -2
CC(C)c1oc(=O)cc2c1[C@@H](O)[C@H]1OC(=O)[C@@]3(C)CC[C@@H](O)[C@@]2(C)C13 (stereo not given in full) | -11 | -9 | 0 | 3 | 62* | 5 | 52* | 13*
COC(=O)[C@@]12CCCCC3=C1N(CCC3)C(=O)[C@H]2CC(=O)NCC12CC3CC(CC(C3)C1)C2 | x | x | x | 11 | -6 | x | x | x
CNc1ccccc1C(=O)OC(C)C(=O)Nc1ccc(Cl)cn1 (stereo not given) | 3 | -6 | 3 | -46 | 25* | 14 | 38* | 0
CCSc1nnc2ccc(-c3ccc(C)cc3)nn12 | -2 | -14 | 1 | -5 | 42* | 18 | -12 | -8
CC(C)(C)c1csc(NC(=O)CCc2ccccc2)n1 | -1 | -27 | 2 | 13 | 26* | 0 | 19 | -8
O=C(CNS(=O)(=O)c1ccc(Br)s1)N1CCN(c2ccccn2)CC1 | x | x | x | -1 | -4 | x | x | x
Cc1ccc2c(c1)C1C=CCC1C(C(=O)O)N2 (stereo not given) | 1 | x | x | x | x | x | x | x
C[C@@H]1COc2cc(NCCO)ccc2S(=O)(=O)N1 | x | x | x | -2 | 0 | x | x | x
Cc1nnc2c(SC(C)C)nc3ccccc3n12 | 3 | -6 | 1 | 3 | 33* | 5 | 47* | -8
Brc1ccc2nc(-c3ccc(CN4CCC5(CC4)CNc4ccccc45)cc3)c(-c3ccccc3)nc2c1 | x | x | x | 7 | 26* | x | 53* | 0
CCC(=O)N1CCN(c2ccc(-n3c(=O)ccc4cnc5ccc(-c6cnc7ccccc7c6)cc5c43)cc2C(F)(F)F)CC1 | x | x | x | 16 | 37* | x | 39* | 33*
CC(=O)c1ccc(OCc2c(-c3ccccc3)nnn2CC(=O)NS(=O)(=O)c2ccc(C)cc2)cc1 | x | x | x | 6 | -1 | 7 | x | x
O=C(O)COc1ccccc1C=NNC(=O)Cc1cc(=O)[nH][nH]1 | x | x | x | -6 | -11 | x | x | x
CN(C)CC/C=C1\c2ccccc2Sc2ccc(Cl)cc21 | -12 | 9 | 1 | 2 | -11 | 2 | x | x
COc1ccc(C(C(=O)N(C)C2CCCC2)N(Cc2ccc(F)cc2)C(=O)c2ncn[nH]2)cc1OC (stereo not given) | x | x | x | 0 | 3 | x | x | x
C[C@H]1COc2cccc(F)c2S(=O)(=O)N1C | x | x | x | -2 | -6 | x | x | x
COc1cccc(C=C2SC(=S)NC2=O)c1 | x | -19 | -2 | 10 | 3 | 2 | x | x
Cc1oc2c(c(=O)c1C)C(=O)CC(c1ccccc1)C2 (stereo not given) | 4 | 3 | 1 | 3 | -2 | 0 | x | x
CCCCC(=O)NC(c1ccc(Cl)cc1)c1ccc2cccnc2c1O (stereo not given) | 30 | 28 | -1 | 17 | 29* | -17 | 18 | 11*
O=S(=O)(Nc1cccc2cccnc12)c1ccc(S(=O)(=O)N2CCCC2)cc1 | -3 | -4 | 0 | 3 | 37* | -6 | 10 | 24*
C=CCN1[C@@H](CC(C)C)COc2cccc(F)c2S1(=O)=O | x | x | x | 8 | -10 | x | x | x

Compound activity deposited in PubChem by several laboratories.
